Measurements from PubChem BioAssay AID602474 (National Center for Advancing Translational Sciences (NCATS), 2012).
Results filed as inconclusive are left out. Unmarked numbers belong to inactive results. Active and inactive are the calls of the source. Calls come from the whole dose curve; as a rule, active = well fitted inhibition curve with a large enough effect; inconclusive = small, poorly fitted or top-dose-only effect; inactive = no such curve, though single readings can be large or run the other way.

What follows are compounds tested against Luciferin 4-monooxygenase (Photinus pyralis) (UniProt P08659) (assay: FLuc inhibitory activity for the follow-up compounds in a biochemical assay with a commercial detection reagent - BriteliteTM Plus (PerkinElmer)). Details: purified FLuc, Britelite Plus luminescence; series mostly up to 38.3 µM; activity change, negative = inhibition: at the top concentration.
Source text: NCGC Assay Overview: Firefly (Photinus pyralis) luciferase is one of the most commonly used transcriptional reporters. It is considered one of the more dynamically responsive reporters - that is, responsive to changes in reporter transcription - as it requires no post-translational modifications and is enzymatically active directly after protein synthesis (Wood, 1998). With no endogenous expression in mammalian cells and without the requirement of external excitation, it offers very little background signal, thus generally providing excellent signal to background for most assays. Previous profiling work to determine the prevalence of compounds that affect FLuc enzymatic activity (PubChem AID 411) identified that ~3% of the MLSMR library (then at ~72K) inhibited FLuc (Auld et al., 2008). […] Of the compounds identified in this profile that inhibited FLuc, 151 compounds were selected for further analysis, in an effort to better understand their mode of inhibiting FLuc. The assay described here was to determine the activity of the compounds in a FLuc assay that used a commercial formulation of detection reagent (BriteliteTM Plus; PerkinElmer).
NCGC Assay Protocol Summary: Reagents: Britelite Plus detection reagent; 50mM Tris acetate, pH 7.5; 10nM P. pyralis luciferase (Sigma #L9506) Control compounds used were two known firefly luciferase inhibitors (3-(5-(3-chlorophenyl)-1,2,4-oxadiazol-3-yl)benzoic acid and 5-(2-fluorophenyl)-3-phenyl-1,2,4-oxadiazole), and DMSO. Assay Summary: Three microliters of buffer containing firefly luciferase (final concentrations: 50mM Tris acetate, 10nM P. pyralis luciferase) are dispensed into each well of a Greiner white, solid-bottom 1536-well format plate using a flying reagent dispenser (FRD). These assay plates were then treated with 23nL of compound or DMSO using a Kalypsys pin tool, which allows for delivery of a 12-point intraplate titration of each compound to the assay plate (quantitative HTS), with final compound concentrations ranging from approximately ~38uM to 0.2nM. Three microliters of 2X Britelite Plus detection reagent was then delivered by FRD to each well. Luciferase activity was then measured using a ViewLux CCD imager (PerkinElmer), with an average exposure time of 2-30 seconds (2X binning, medium/high gain).

Luciferin 4-monooxygenase (Photinus pyralis), sequence (P08659 whole entry, looked up): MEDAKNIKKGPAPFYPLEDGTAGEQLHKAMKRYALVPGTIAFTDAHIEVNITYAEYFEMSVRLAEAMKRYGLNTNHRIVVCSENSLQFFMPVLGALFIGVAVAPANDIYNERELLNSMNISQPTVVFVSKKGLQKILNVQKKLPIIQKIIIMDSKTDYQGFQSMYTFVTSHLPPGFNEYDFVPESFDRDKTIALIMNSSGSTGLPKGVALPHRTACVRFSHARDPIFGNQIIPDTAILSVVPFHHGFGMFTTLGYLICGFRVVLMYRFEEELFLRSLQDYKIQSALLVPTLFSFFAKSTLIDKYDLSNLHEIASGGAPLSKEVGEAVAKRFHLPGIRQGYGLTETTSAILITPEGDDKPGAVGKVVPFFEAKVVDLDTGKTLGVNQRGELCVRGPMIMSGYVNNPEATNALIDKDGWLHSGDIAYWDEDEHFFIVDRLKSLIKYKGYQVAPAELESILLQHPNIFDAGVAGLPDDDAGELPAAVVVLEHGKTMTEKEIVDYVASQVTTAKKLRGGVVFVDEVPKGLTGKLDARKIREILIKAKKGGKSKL

| SMILES | Potency | activity change, negative = inhibition |
| --- | --- | --- |
| COc1ccc(C(=O)Nc2ccccc2C(=O)Nc2ccccc2C(=O)O)cc1 | 11300 nM (active) |  |
| O=C(Nc1ccccc1C(=O)O)c1cccc(C(=O)Nc2ccccc2C(=O)O)c1 |  | -11.6% |
| O=C(O)c1cccc(NC(=O)c2cccc(S(=O)(=O)N3CCc4ccccc4C3)c2)c1 |  | -5.63% |
| Cc1ccc2nc(-c3ccc(NC(=O)CN4CCN(C(=O)c5ccco5)CC4)cc3)sc2c1 | 798 nM (active) |  |
| O=C(Nc1ccc(-c2nc3ccccc3s2)cc1)C1=COCCO1 | 400 nM (active) |  |
| COc1cc(OC)cc(C(=O)Nc2ccc(-c3nc4ccccc4s3)c(C)c2)c1 | 113 nM (active) |  |
| Cc1ccc(C(=O)O/N=C(\N)c2ccccn2)cc1 | 28.3 nM (active) |  |
| COc1ccc(CC(=O)Nc2cccc(C(=O)Nc3ccccc3C(=O)O)c2)cc1OC |  | -7.35% |
| COc1ccc2nc(NC(=O)C3CCN(S(=O)(=O)c4cccs4)CC3)sc2c1 |  | -1.3% |
| O=C(O)c1cccc(NC(=O)c2ccc(COc3ccc(Cl)cc3)cc2)c1 |  | 8.38% |
| O=C(Nc1cccc(-c2nc3ccccc3s2)c1)c1cc(-n2cnnc2)ccc1Cl |  | 19.7% |
| COc1ccc(C(=O)Nc2nc3ccc(OC)cc3s2)cc1 |  | -14.5% |
| COc1ccccc1C(=O)Nc1ccc(C(=O)Nc2ccccc2C(=O)O)cc1 |  | 14.6% |
| O=C(Nc1ccc(Cl)cc1-c1nc2ccccc2s1)c1ccco1 |  | 4.66% |
| CN=c1scc(-c2ccccc2F)n1/N=C/c1ccc[nH]1 | 79.8 nM (active) |  |
| O=C(O)c1ccc(NC(=O)c2ccccc2NC(=O)c2ccccc2Cl)cc1 |  | -8.33% |
| CCOC(=O)N1CCN(CC(=O)Nc2nc3ccc(OC)cc3s2)CC1 |  | 4.35% |
| CCCC(=O)Nc1nc2ccc(OCC)cc2s1 | 79.8 nM (active) |  |
| CCOc1ccc2nc(NC(=O)Cc3cccs3)sc2c1 |  | -11.8% |
| Cc1ccc(NS(=O)(=O)c2ccc(Cl)c(C(=O)Nc3cccc(C(=O)O)c3)c2)cc1 |  | 2.08% |

| SMILES | Potency | activity change, negative = inhibition |
| --- | --- | --- |
| O=C(Nc1ccccc1C(=O)O)c1ccccc1 |  | -22.6% |
| COc1ccc2nc(NC(=O)c3cccc(S(=O)(=O)N4CCOCC4)c3)sc2c1 |  | 20% |
| CC(=O)Nc1cccc(-c2nc3ccccc3s2)c1C |  | -17.2% |
| Cc1ccc(C(=O)O/N=C(\N)c2ccccn2)c(Cl)c1 | 25.2 nM (active) |  |
| O=C(O)c1ccc(NC(=O)c2ccccc2NC(=O)c2ccccc2Br)cc1 |  | -11.6% |
| Cc1c(C)c2ccc(OCC(=O)Nc3ccccn3)c(C)c2oc1=O | 40 nM (active) |  |
| O=C(O)c1cccc(NC(=O)c2cccc(S(=O)(=O)N3CCc4ccccc43)c2)c1 |  | -7.51% |
| O=C(O)c1cccc(NC(=O)c2ccccc2NC(=O)c2ccccc2F)c1 |  | -10.9% |
| O=C(Nc1ccccc1C(=O)O)c1cc(S(=O)(=O)NCc2ccccc2)ccc1Cl |  | -4.67% |
| Cc1ccccc1C(=O)Nc1cccc(C(=O)Nc2ccccc2C(=O)O)c1 |  | 0.207% |
| O=C(COC(=O)c1ccccc1[N+](=O)[O-])c1ccc2c(c1)OCO2 | 17.9 nM (active) |  |
| Nc1ccc2nc(-c3ccc(O)cc3)sc2c1 | 1130 nM (active) |  |
| O=C(Nc1ccccc1C(=O)O)c1cccc(NC(=O)c2ccc(Br)o2)c1 |  | -13.3% |
| NC(=O)Cc1ccc2sc(-c3ccccc3)nc2c1 | 6340 nM (active) |  |
| O=C(Nc1ccccc1-c1nc2ccccc2s1)c1ccc(Br)o1 |  | -19.6% |
| O=C(Cc1ccc(Cl)cc1)Nc1cccc(C(=O)Nc2ccccc2C(=O)O)c1 |  | 17.1% |
| O=C(Nc1ccccc1C(=O)O)c1cccc(S(=O)(=O)Nc2ccc(Br)cc2)c1 |  | 14% |
| CC(C)c1ccc(-c2nc3ccccc3s2)cc1 | 22.5 nM (active) |  |
| COc1ccc(C(=O)Nc2ccccc2C(=O)N/N=C/c2ccc(O)c(OC)c2)cc1 | 2 nM (active) |  |
| COc1ccc2nc(NC(=O)c3cnccn3)sc2c1 | 2000 nM (active) |  |
